Compound activity: PubChem, National Center for Advancing Translational Sciences (NCATS)
FEN1 inhibitor: qHTS Assay for the Inhibitors of Human Flap endonuclease 1 (FEN1). P39748. hit rate 0.35% among 390,000. Recombinant FEN1 flap cleavage, fluorescence, 15 min. Potency, µM (series often up to 114 µM), for inactives: top-dose activity change, negative = inhibition, most hits filed as inhibitors; further: on the % scale 0 is the no-effect control and ±100 the full control effect; nearly all actives have a fitted effect of over 65% in size
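With each library titrated from low to high concentration, compounds met 10 nM FEN1 for 15 min at room temperature before 50 nM substrate was added; readings at 0 and 15 min fed four-parameter Hill curve fits.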
L3MBTL1 inh: qHTS Assay for the Inhibitors of L3MBTL1. Lethal(3)malignant brain tumor-like protein 1 (Homo sapiens), Q9Y468. AlphaScreen L3MBTL1–H3K9me1 peptide binding. Potency, µM (series often up to 57.1 µM), for the others: top-dose activity, negative = inhibition, actives largely listed as inhibitors. hit rate 0.66% among 230,000; further: on the % scale 0 is the no-effect control and ±100 the full control effect; nearly all actives have a fitted effect of over 60% in size
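Read-out is AlphaScreen signal from streptavidin donor and nickel chelate acceptor beads (10 ug/mL final each) bridging L3MBTL1 (50 nM) and biotinylated K9-monomethylated H3(1-15) peptide (75 nM), after 30 min compound exposure at room temperature.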
BLM helicase inh-1: qHTS Assay for Inhibitors of Bloom's syndrome helicase (BLM); RecQ-like DNA helicase BLM (Homo sapiens), P54132; recombinant BLM DNA unwinding, fluorescence dequenching; Potency, µM (highest dose often 56.1 µM), without a hit: at the top dose activity change, negative = inhibition, usual class: inhibitors; hit rate 0.2% among 350,000;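 further: plate controls were vehicle for no effect and no enzyme for full effect; nearly all actives have a fitted effect of over 35% in size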
RECQ1 helicase: qHTS Assay for Inhibitors of RecQ-Like Dna Helicase 1 (RECQ1). Potency, µM (series often up to 57.3 µM), for inactives: at the top dose activity, negative = inhibition, hits mostly inhibitors. RECQ1 DNA unwinding, red fluorescence kinetic read. hit rate 0.54% among 240,000;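 further: plate controls were vehicle for no effect and no enzyme for full effect; nearly all actives have a fitted effect of over 30% in size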
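RECQ1T1 50 nM; forked duplex (20 bp + 30-nt ss tails) 200 nM, ATP 2 mM final; pH 8.0, 2 mM MgCl2, 2.5 ug/ml poly(dI-dC); 15 min compound preincubation; discontinuous kinetic read over 2 h at RT.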
WRN helicase inh-1: qHTS for Inhibitors of WRN Helicase; Potency, µM (top dose mostly 114 µM), for the others: at the highest dose activity change, negative = inhibition, actives largely listed as inhibitors; Bifunctional 3'-5' exonuclease/ATP-dependent helicase WRN (Homo sapiens), Q14191; hit rate 0.46% among 360,000; WRN helicase unwinding, fluorescent forked duplex, kinetic; further: on the % scale 0 is the no-effect control and ±100 the full control effect; nearly all actives have a fitted effect of over 55% in size
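Kinetic fluorescence helicase assay: unwinding of a quenched forked DNA duplex (100 nM final) with 2 mM ATP final raises red fluorescence (525/598 nm). Compounds sat 15 min at room temperature with 20 nM WRN beforehand.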
WRN helicase inh-2: qHTS for Inhibitors of WRN Helicase: Confirmatory Assay for Cherry-picked Compounds; Potency, µM (highest dose often 57.1 µM), inactives show at the top dose activity, negative = inhibition, hits mostly inhibitors; hit rate 63% among 610; AID 720497, 2013; shares compounds with WRN helicase inh-1; WRN helicase DNA unwinding, fluorescence kinetic; further: nearly all actives have a fitted effect of over 65% in size
TO DNA binding: qHTS for Inhibitors of WRN Helicase: Thiazole Orange DNA Binding Counterscreen; Potency, µM (doses to about 57.1 µM), for the others: at the highest dose activity change, negative = inhibition, most hits filed as inhibitors; AID 720499, 2013; hit rate 10% among 610; thiazole orange DNA binding displacement, fluorescence; shares compounds with WRN helicase inh-1;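 further: drop in dye fluorescence marks compound binding to DNA; on the % scale 0 is the no-effect control and ±100 the full control effect; nearly all actives have a fitted effect of over 60% in size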
BLM helicase inh-2: qHTS for Inhibitors of WRN Helicase: BLM Helicase Counterscreen for WRN Inhibitors; shares compounds with WRN helicase inh-1; Recombinant BLM helicase DNA unwinding, red fluorescence; Potency, µM (doses to about 57.1 µM), for inactives: at the top dose activity change, negative = inhibition, hits mostly inhibitors; hit rate 60% among 610; AID 720503, 2013; further: nearly all actives have a fitted effect of over 60% in size
* hit, by the source's call; u = inconclusive; x = not tested or not shown; [ ] = dose if it differs, or a comment. Hits are enriched below; roughly 0.99% of the tested compounds scored in any of these assays. The call rests on the fitted dose curve; in most records, active means well fitted curve in the direction sought with a large enough effect; inconclusive means small, poorly fitted or top-dose-only effect, or another doubt; inactive means no such curve, though single readings can be large; an effect the other way counts as inactive or inconclusive. Potency means the concentration at half of the fitted maximal effect.

SMILES | FEN1 inhibitor | L3MBTL1 inh | BLM helicase inh-1 | RECQ1 helicase | WRN helicase inh-1 | WRN helicase inh-2 | TO DNA binding | BLM helicase inh-2
O=C1OCCC1C(=O)c1ccccc1 (centres undefined) | x | x | x | x | 12% | x | x | x
O=c1c2ccccc2nc(/C=C/c2cccnc2)n1Cc1ccccc1 | 89µM* | 6.3µM* | -6% | -7% | 32µM* | -7% | -9% | -29%
CCN(CC)c1ccc(/C=C2\C(=O)NC(=O)N(Cc3ccco3)C2=O)cc1 | u | -27% | 4% | u | 28µM* | u | 1% | u
O=C1NC(=O)N(Cc2ccc(F)cc2)C(=O)/C1=C\C=C\c1ccco1 | u | x | u | 28µM* | 35µM* | 7.6µM* | -12% | 4.3µM*
O=C(Nc1ccc2oc(-c3cccnc3)nc2c1)c1ccc(-c2cccc(Cl)c2)o1 | u | x | u | x | x | 19µM* | 14% | 6.8µM*
COc1ccccc1-n1c(O)c(/C=N/N2CCCCC2)c(=O)n(-c2ccccc2OC)c1=S | 0% | -4% | -1% | -1% | -4% | x | x | x
CCCCN1C(=O)/C(=C/c2ccc(N(C)C)cc2)C(=O)N(Cc2ccco2)C1=O | u | u | u | 28µM* | 28µM* | u | 3% | 22µM*
N/C(=N\N=C/c1ccc(-c2ccc(O)c(C(=O)O)c2)o1)N[N+](=O)[O-] | 50µM* | 11µM* | 52% | 13µM* | 25µM* | 7.6µM* | u | 6.8µM*
N#Cc1cc2c(nc1SCC(=O)Nc1cccc(C(F)(F)F)c1)C1CCN2CC1 | -4% | x | -2% | x | x | x | x | x
Cc1[nH]n(-c2ccccc2)c(=O)c1C(c1ccc([N+](=O)[O-])cc1)c1c(C)[nH]n(-c2ccccc2)c1=O | 0% | u | u | 0% | -16%[11.6 µM] | x | x | x
